In PubChem BioAssay (NCATS):
Values joined by “and” are separate entries in the source; they are usually repeats but may differ in a detail not shown here. Equal values may be shown once. Inconclusive results are not listed. Active and inactive are the calls of the source. Unless noted, calls follow the shape of the dose curve; as a rule, active = well fitted curve in the direction sought with a large enough effect; inconclusive = small, poorly fitted or top-dose-only effect, or another doubt; inactive = no such curve, though single readings can be large; an effect the other way counts as inactive or inconclusive.

Experiments:
[1] = molecular target: T1, Hexokinase-4 (Homo sapiens) + Glucokinase regulatory protein (Homo sapiens) (UniProt P35557+Q14397); test: qHTS assay for inhibitors of recombinant human GCK-GKRP interaction: Diaphorase-coupled assay (AID 743205)
T1 sequence (P35557 whole entry, looked up): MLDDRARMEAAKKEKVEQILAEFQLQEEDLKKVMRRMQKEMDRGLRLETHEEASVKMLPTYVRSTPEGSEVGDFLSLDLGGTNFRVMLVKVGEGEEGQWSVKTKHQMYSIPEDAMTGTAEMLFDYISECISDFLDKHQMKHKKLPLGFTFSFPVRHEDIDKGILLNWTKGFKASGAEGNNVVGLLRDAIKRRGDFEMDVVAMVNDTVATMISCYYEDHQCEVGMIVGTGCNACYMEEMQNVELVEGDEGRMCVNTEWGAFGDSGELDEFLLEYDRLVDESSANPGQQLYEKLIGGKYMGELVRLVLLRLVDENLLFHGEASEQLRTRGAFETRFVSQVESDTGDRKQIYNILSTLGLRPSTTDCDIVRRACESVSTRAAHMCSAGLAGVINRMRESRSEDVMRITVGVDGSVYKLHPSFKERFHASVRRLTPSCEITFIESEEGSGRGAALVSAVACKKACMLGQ
T1 sequence (Q14397 whole entry, looked up): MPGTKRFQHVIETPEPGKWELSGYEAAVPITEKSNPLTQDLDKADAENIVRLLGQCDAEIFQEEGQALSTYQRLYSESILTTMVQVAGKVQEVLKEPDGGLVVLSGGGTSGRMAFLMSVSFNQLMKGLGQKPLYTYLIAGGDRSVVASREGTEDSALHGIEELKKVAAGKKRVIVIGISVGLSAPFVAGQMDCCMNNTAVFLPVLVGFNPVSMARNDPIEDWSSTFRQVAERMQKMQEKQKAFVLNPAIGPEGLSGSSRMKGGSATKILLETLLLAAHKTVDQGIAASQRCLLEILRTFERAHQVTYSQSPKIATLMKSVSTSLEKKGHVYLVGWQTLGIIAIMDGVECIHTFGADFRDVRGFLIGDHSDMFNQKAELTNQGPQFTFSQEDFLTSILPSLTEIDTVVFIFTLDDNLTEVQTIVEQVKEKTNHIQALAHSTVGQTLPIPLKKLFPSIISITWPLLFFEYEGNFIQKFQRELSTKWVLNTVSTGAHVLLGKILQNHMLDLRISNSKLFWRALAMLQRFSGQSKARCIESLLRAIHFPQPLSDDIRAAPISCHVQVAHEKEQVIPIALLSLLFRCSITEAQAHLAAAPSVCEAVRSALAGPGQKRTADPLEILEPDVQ
In short: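 GST-GCK (10 nM) with FLAG-GKRP (10 nM), 5 mM glucose and 0.4 mM ATP in pH 7.6 Hepes; compounds preincubated 20 min with substrate. G6PDH/diaphorase coupling converts resazurin to resorufin, read kinetically (ex 525/em 590 nm) for 30 min.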

[2] = molecular target: T1, Hexokinase-4 (Homo sapiens) + Glucokinase regulatory protein (Homo sapiens); test: qHTS assay for inhibitors of recombinant human GCK-GKRP interaction: ADP-Glo assay (AID 743206);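 also: plate controls were DMSO plus enzyme for no effect and no enzyme for full effect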
In short: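 Pin-transferred compounds meet a 15 nM GST-GCK/15 nM FLAG-GKRP/2 uM S6P mix (dispense concentrations). ATP is then added to 0.4 mM final with 5 mM glucose, and the reaction runs 60 min at room temperature. ADP is quantified luminescently.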

[3] = molecular target: T1, Hexokinase-4 (Homo sapiens) + Glucokinase regulatory protein (Homo sapiens); test: qHTS assay for inhibitors of recombinant human GCK-GKRP interaction: HTRF assay (AID 743207);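 also: 0% = DMSO with GCK present and -100% = DMSO wells lacking GCK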
In short: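 GST-GCK and FLAG-GKRP (5 nM each) were combined with 2 uM S6P in pH 7.1 Hepes/MgCl2/KCl/DTT buffer, then compound and anti-FLAG XL665/anti-GST K antibodies were added. After 60 min at room temperature, HTRF 665/615 nm emission was read.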

[4] = qHTS Assay for Identifying Gametocytocidal Compounds (AID 743244); also: potency is read from the fitted curve at half-maximal effect;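 as to max response: % is scaled to controls: 0 for no effect and ±100 for the full control effect; actives lower the fluorescent signal which means gametocytes are killed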; details: P. falciparum 3D7 stage III-V gametocytes, alamarBlue, 72 h; max response: stronger effect = lower value
In short: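 Using 20,000 stage III–V 3D7 gametocytes per well, compounds were incubated 72 h under 37 °C/5% CO2. Viability was then assessed by 24 h alamarBlue reduction, measured fluorometrically at 525/598 nm.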

[5] = qHTS assay for measurement of the activity of small molecule inhibitors on Zika virus induced Caspase-3 activity in human astrocytoma cells (AID 1224859); also: potency is read from the fitted curve at half-maximal effect
In short: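 Inhibition of Zika-induced caspase-3/7 activity: SNB-19 cells, 1 h compound pretreatment, ZIKV 2 FFU/cell for 6 h at 37 C, Caspase-Glo luminescence read-out.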

[6] = qHTS assay to identify small molecule inhibitors of chordoma cells - UCH-1 (AID 1259355); also: % is scaled to controls: 0 for no effect and ±100 for the full control effect; nearly all actives have a fitted effect of over 55% in size
In short: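 800 cells/well, overnight attach; compounds pinned at 15 concs, then auranofin/camptothecin/doxorubicin/rubitecan/topotecan combo added; 48hr 37 C, 5% CO2; CellTiter-Glo, 30min RT, luminescence.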

[7] = qHTS assay to identify small molecule inhibitors of chordoma cells - UCH-2 (AID 1259356); also: % is scaled to controls: 0 for no effect and ±100 for the full control effect
[8] = qHTS profiling for inhibitors of Plasmodium falciparum (3D7) proliferation (AID 743322);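 also: infected erythrocytes exposed to compound for 72 h before lysis; 100% = DMSO vehicle wells and 0% = 0.29 µM artemisinin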; details: P. falciparum 3D7 proliferation; at 28.7 µM (top of the series) unless noted
In short: (§1)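 Parasite DNA was quantified by SYBR Green I fluorescence (ex 485, em 535 nm) after overnight lysis in saponin/Triton buffer at room temperature. Cultures at 0.3% parasitemia and 2.5% hematocrit were first exposed to compound for 72 h at 37 C; signals were normalised to artemisinin (0.29 uM) and vehicle wells.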

[9] = qHTS profiling for inhibitors of Plasmodium falciparum (DD2) proliferation (AID 743323; call rule not given here); details: lower = more inhibition; at 28.7 µM (top of the series) unless noted
In short: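 SYBR Green fluorescence (ex 485, em 535 nm) of lysed cultures gives parasite DNA content; wells normalized to artemisinin (0.29 uM) and DMSO controls. Infected red cells: 0.3% parasitemia, 2.5% hematocrit, 72 h, 37 C.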

[10] = qHTS profiling for inhibitors of Plasmodium falciparum (HB3) proliferation (AID 743324); details: Plasmodium falciparum HB3 blood-stage proliferation; at 28.7 µM (top of the series) unless noted;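 also: 100% = DMSO vehicle wells and 0% = artemisinin-treated control wells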
In short: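 SYBR Green fluorescence (485 ex/535 em) of lysed cultures, incubated overnight at room temperature in the dark, quantifies parasite DNA. Infected erythrocytes at 0.3% parasitemia and 2.5% hematocrit were exposed 72 h; values normalized to DMSO and 0.29 uM artemisinin controls.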

[11] = qHTS profiling of the MIPE4 collection as inhibitors of Plasmodium falciparum (3D7) proliferation (AID 743344; call rule not given here;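 also: scaled between DMSO vehicle wells and 0.29 µM artemisinin as full inhibition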); details: P. falciparum 3D7 in erythrocytes, SYBR Green DNA fluorescence, 72 h; at 28.5 µM (top of the series)
In short: as §1

[12] = qHTS profiling of the MIPE4 collection as inhibitors of Plasmodium falciparum (DD2) proliferation (AID 743345; call rule not given here); details: P. falciparum Dd2 in erythrocytes, SYBR Green DNA, 72 h; at 28.5 µM (top of the series)
In short: as §1

[13] = qHTS profiling of the MIPE4 collection as inhibitors of Plasmodium falciparum (DD2) proliferation (Rep 2) (AID 743346; call rule not given here); details: P. falciparum Dd2 in erythrocytes, SYBR Green DNA, 72 h; at 28.5 µM (top of the series)
In short: as §1

[14] = qHTS profiling of the MIPE4 collection as inhibitors of Plasmodium falciparum (HB3) proliferation (AID 743347; call rule not given here;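 also: plate controls were DMSO vehicle wells for no effect and artemisinin wells for full effect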); details: P. falciparum HB3 in erythrocytes, SYBR Green DNA, 72 h; at 28.5 µM (top of the series)
In short: as §1

[15] = qHTS assay for cell viability of HEK293 cells (AID 743288); details: ATP luminescence (CellTiter-Glo), 18 h; max response: stronger effect = lower value; also: % is scaled to controls: 0 for no effect and ±100 for the full control effect; nearly all actives have a fitted effect of over 50% in size
In short: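 After 18 h compound exposure at 37 C, parental HEK293 cells (2,000/well) are lysed with CellTiter-Glo and luminescence is read following 30 min at room temperature.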

[16] = qHTS assay for cell viability of the p53RE-bla HCT-116 cell line (AID 743292); also: % is scaled to controls: 0 for no effect and ±100 for the full control effect; nearly all actives have a fitted effect of over 55% in size
In short: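 ATP-based luminescent viability (CellTiter-Glo, 30 min RT) after 16 h compound treatment at 37 C of p53RE-bla HCT-116 cells, seeded at 4,000 cells/well and rested 5 h before dosing.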

CCC1C(=O)OCC1Cc1cncn1C (stereo unspecified)
inactive: outcome [1] | Potency [2] | Potency [3] | max response [4] -1.02% and -1.03% and -9.17% | Potency [5] | Potency [6] | Potency [7]

COc1cc(NC(C)CCCN)c2ncccc2c1 (stereo unspecified)
8.84%: parasite growth remaining, % of DMSO control (lower = more inhibition) [12]
inactive: Potency [5] | Potency [6] | Potency [7]
8.75%: growth, % of control [14]
4.3% [at 9.63 µM]: remaining parasite growth % (stronger effect = lower value) [8]
15.5%: parasite growth, % of control (lower = inhibition) [13]
active: Potency [4] 2.15 µM
2.77% [at 9.63 µM]: activity, percent of control [9]
7.16%: parasite growth, % of DMSO control [11]
6.48% [at 9.63 µM]: remaining proliferation (% of control), lower = more inhibition [10]

C=CC(N)CCC(=O)O (stereo unspecified)
inactive: outcome [1] | Potency [2] | Potency [3] | max response [4] -1.49% and -10.7% | Potency [5] | Potency [6] | Potency [7]

COc1ccc(/C=C/C(=O)Nc2ccccc2C(=O)O)cc1OC
active: Potency [5] 7.08 µM
inactive: outcome [1] | Potency [2] | Potency [3] | max response [4] 46% and -4.4% | Potency [6] | Potency [7]

CN(C)[C@@H]1C(=O)C(C(=O)NCN2CCCC2)=C(O)[C@@]2(O)C(=O)C3=C(O)c4c(O)cccc4[C@@](C)(O)C3C[C@@H]12 (stereo partly specified)
inactive: max response [4] 6.22% and 1.93% | Potency [5] | Potency [6] | Potency [7]

Cc1ccc(C(=O)c2ccc(CC(=O)O)n2C)cc1
inactive: max response [4] 39.2% | Potency [5] | Potency [6] | Potency [7]

O=C(O)c1cc(O)c(O)c(O)c1
inactive: max response [15] -7.89% | Potency [16] | Potency [5] | Potency [6] | Potency [7]

O=C(/C=C/c1ccccc1)NCCO
inactive: max response [4] 7.68% | Potency [5] | Potency [6] | Potency [7]

Cc1[nH]cnc1CN1CCc2c(c3ccccc3n2C)C1=O
inactive: max response [4] -6.58% | Potency [5] | Potency [6] | Potency [7]

Cc1c(C(=O)O)c(O)cc2c1C(=O)c1c(O)c([C@@H]3O[C@H](CO)[C@@H](O)[C@H](O)[C@H]3O)c(O)c(O)c1C2=O
inactive: max response [4] -1.02% | Potency [5] | Potency [7]

CCCOC(=O)c1ccc(O)cc1
inactive: max response [4] -1.64% and -4.63% | max response [15] -5.57% and 0.165% and 2.13% | Potency [16] | Potency [5] | Potency [6] | Potency [7]

CCCCCCCCCCCCCCCC(=O)OC(C)C
inactive: max response [4] 3.03% | max response [15] -7.13% | Potency [16] | Potency [5] | Potency [6] | Potency [7]

COc1ccc(-c2cc(=S)ss2)cc1
inactive: max response [4] 9.16% | Potency [5] | Potency [6] | Potency [7]

Cc1nc2ccccc2n1Cc1ccc(Cl)cc1
inactive: max response [4] 3.69% | Potency [5] | Potency [6] | Potency [7]

CCOC(=O)c1ccccc1O
inactive: max response [4] -3.35% and 9.79% | Potency [5] | Potency [6] | Potency [7]

COc1cc2c3cc1Oc1cc(ccc1O)C[C@@H]1c4c(cc(OC)c(O)c4Oc4ccc(cc4)C[C@@H]3N(C)CC2)CC[N+]1(C)C
inactive: max response [4] 1.34% | Potency [5] | Potency [6] | Potency [7]

Cc1c(Nc2ncccc2C(=O)O)cccc1C(F)(F)F
inactive: max response [4] 18.5% | Potency [5] | Potency [6] | Potency [7]

Cc1cc(O)c2ccccc2c1O
active: Potency [4] 15.8 µM
inactive: Potency [5] | Potency [6] | Potency [7]

c1ccc2sc(SSc3nc4ccccc4s3)nc2c1
inactive: max response [4] 10.7% | max response [15] -16% and 1.48% | Potency [16] | Potency [5] | Potency [6] | Potency [7]

Nc1c(CC(=O)O)cccc1C(=O)c1ccc(Br)cc1
inactive: max response [4] 4.37% | Potency [5] | Potency [6] | Potency [7]

Nc1cc(-c2ccncc2)c[nH]c1=O
inactive: max response [4] 14.6% | max response [15] -3.39% | Potency [16] | Potency [5] | Potency [6] | Potency [7]

C[N+](C)(C)CCOP(=O)(O)OP(=O)([O-])OC[C@H]1O[C@@H](n2ccc(N)nc2=O)[C@H](O)[C@@H]1O
inactive: outcome [1] | Potency [2] | Potency [3] | max response [4] 1.57% and 1.8% and 27.7% | Potency [5] | Potency [6] | Potency [7]

O=C(O)c1ccccc1Nc1cccc(C(F)(F)F)c1
inactive: max response [15] -8.76% | Potency [16] | Potency [5] | Potency [6] | Potency [7]

CC(C(=O)O)c1ccc(C(=O)c2ccccc2)s1 (stereo unspecified)
inactive: max response [4] -0.0039% | Potency [6] | Potency [7]
active: Potency [5] 14.1 µM

Cc1ccccc1CNc1ncnc2c1ncn2C1OC(CO)C(O)C1O (stereo unspecified)
inactive: outcome [1] | Potency [2] | Potency [3] | max response [4] 21.1% | Potency [5] | Potency [6]

CN(C)CCn1nnnc1SCC1=C(C(=O)O)N2C(=O)[C@@H](NC(=O)Cc3csc(N)n3)[C@H]2SC1
inactive: max response [4] 19.2% | Potency [5] | Potency [6] | Potency [7]

O=C(O)/C=C/C(O)c1ccc(Cl)cc1 (stereo unspecified)
inactive: outcome [1] | Potency [2] | Potency [3] | max response [4] -3.84% and 16.6% | Potency [5] | Potency [6] | Potency [7]
